The structures appear in SMILES notation. Results filed as inconclusive are left out. Calls of active or inactive are those of the source. Calls follow the shape of the dose curve; as a rule, active = well fitted cell-killing curve with a large enough effect; inconclusive = small, poorly fitted or top-dose-only effect; inactive = flat fitted curve, though single readings scatter.

The assay is described as follows: Cellular viability qHTS for adrenocortical cancer (ACC) cell line NCI-H295R (AID 1963990). Also: nearly all actives have a fitted effect of over 60% in size.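 As to activity change, negative = viability loss: 0% = DMSO only wells and -100% = full killing with cytotoxic reference compound.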 The conditions noted are these: CellTiter-Glo ATP luminescence, 48 h; series mostly up to 46.1 µM; activity change, negative = viability loss: at the top concentration. In short, it runs like this: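 CellTiter-Glo ATP luminescence, read 48 h after compound addition, measured viability of NCI-H295R adrenocortical cells grown serum-free with ITS. Final concentrations spanned up to 46 uM. Data normalized to DMSO and doxorubicin, fitted for IC50 and maximal response.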
(In general: In qHTS, concentration-response curves come from the screen itself.)
Regarding `OC(CCN1CCCCC1)(c1ccccc1)c1ccccc1`, the “activity change, negative = viability loss” value was -7.12% (inactive).
With `O=C(CS)Nc1ccccc1`, the “activity change, negative = viability loss” value is -28.9% (inactive).
Same read-out and setting: for `O=C(CCNC(=O)c1ccc(OC(F)(F)F)cc1)N[C@@H]1CCCc2ccccc21` the value was -14.1% (inactive); for `CO[C@H]1C=CO[C@@]2(C)Oc3c(C)c(O)c4c(O)c(c(/C=N/N5CCN(C)CC5)c(O)c4c3C2=O)NC(=O)/C(C)=C\C=C[C@H](C)[C@H](O)[C@@H](C)[C@@H](O)[C@@H](C)[C@H](OC(C)=O)[C@@H]1C`, -23.5% (inactive); for `COc1ccc2c(c1)c(CC(=O)OC/C=C(\C)CC/C=C(\C)CCC=C(C)C)c(C)n2C(=O)c1ccc(Cl)cc1`, -23.9% (inactive).
As for `COC(=O)C1=C(C)NC(C)=C(C(=O)OCC(C)=O)C1c1ccccc1[N+](=O)[O-]` (configuration not stated), the Potency is 6.51 µM (active).
With `Cc1onc(-c2ccc(F)cc2)c1COc1ccc(C(=O)N2CCS(=O)(=O)CC2)cn1`, the “activity change, negative = viability loss” value was 3.54% (inactive).
As for `COCCNCc1ccc(-c2cc3nccc(Oc4ccc(NC(=O)C5(C(=O)Nc6ccc(F)cc6)CC5)cc4F)c3s2)nc1`, the Potency was 3.16 µM (active).
In the case of `CCOc1cc(/C=C2/C(=O)N(c3ccccc3)N=C2C)cc(Cl)c1OCC(=O)OC`, the “activity change, negative = viability loss” value was -25.1% (inactive).
For the compound `CCCN1C[C@H](CSC)C[C@@H]2c3cccc4[nH]cc(c34)C[C@H]21`, the “activity change, negative = viability loss” value was -16.6% (inactive).
Still for that read-out and setting: with `CC(C)(CO)[C@@H](O)C(=O)NCCCO` the figure was 3.9% (inactive); with `CC(C(=O)O)c1ccc(/C=C2\CCCCC2=O)cc1` (configuration not stated), 0.246% (inactive).
Consider `c1ccc2c(c1)CCCC2C1=NCCN1` (configuration not stated), for which the “activity change, negative = viability loss” value was -22.4% (inactive).
Regarding `CC(C)(Cc1c[nH]c2ccccc12)NCC(O)COc1ccccc1C#N` (configuration not stated), the “activity change, negative = viability loss” value is -24.9% (inactive).
On the same count and under the same terms, with `CCCC(=O)OC[C@@H](OC(=O)CCC)[C@@H](OC(=O)CCC)[C@H](Cn1c2nc(=O)[nH]c(=O)c-2nc2cc(C)c(C)cc21)OC(=O)CCC` the figure was -31.4% (inactive).
Turning to `COc1ccc2[nH]c(S(=O)Cc3ncc(C)c(OC)c3C)nc2n1` (configuration not stated), the Potency entry is “inactive”.
On to `N[C@@H](CCC(=O)O)C(=O)N[C@@H](Cc1c[nH]c2ccccc12)C(=O)O`, for which the “activity change, negative = viability loss” value is -1.23% (inactive).
The same measure, in the same setting: with `CC(C)(Oc1ccc(Cl)cc1)C(=O)OCCCOC(=O)C(C)(C)Oc1ccc(Cl)cc1` the figure was -7.74% (inactive); with `CO/N=C1\CN(c2nc3c(cc2F)c(=O)c(C(=O)O)cn3C2CC2)CC1CN` (configuration not stated), 0.355% (inactive).
On the same count and under the same terms, with `O=C(O)CCCCN(CCc1ccccc1OCc1ccc(CCc2ccccc2)cc1)Cc1ccc(C(=O)O)cc1` the figure was -2.82% (inactive); with `C[C@H](Nc1nc(N[C@H](C)C(F)(F)F)nc(-c2cccc(Cl)n2)n1)C(F)(F)F`, -16.2% (inactive); with `O=C1CC2(CCCC2)CC(=O)N1CCCCN1CCN(c2ncccn2)CC1`, -2.51% (inactive).
With `CCc1oc2ccccc2c1C(=O)c1cc(I)c(O)c(I)c1`, the Potency is 6.51 µM (active).
As for `O=C(O)c1ccccc1-c1ccc(/C=c2\sc3nc4cc(Br)cnc4n3c2=O)o1`, the “activity change, negative = viability loss” value was -12.9% [at 20 µM] (inactive).
Take `CC(C)(C)c1ccc(C(=O)CCCCl)cc1`: the “activity change, negative = viability loss” value was -8.58% (inactive).
Same read-out and setting: with `CN/C(=C\[N+](=O)[O-])NCCSCc1ccc(CN(C)C)o1` the figure was -19.9% (inactive); with `N=C1CCCN1Cc1[nH]c(=O)[nH]c(=O)c1Cl`, 4.84% (inactive).

The values are drawn from PubChem BioAssay (NCATS).
